We go through 29 compounds from PubChem BioAssay (NCATS).

Records with an inconclusive call do not appear. A number with no mark means an inactive call. Calls of active or inactive are those of the source. Calls come from the whole dose curve; as a rule, active = well fitted inhibition curve with a large enough effect; inconclusive = small, poorly fitted or top-dose-only effect; inactive = flat fitted curve, though single readings scatter.
% is set by controls: 0 for no effect and ±100 for the full control effect; potency is the fitted concentration of half-maximal effect.

The test deals with NIH3T3. Kind of test: Cytotoxic Profiling of Annotated Libraries Using Quantitative High-Throughput Screening (AID 1296008). Note: nearly all actives have a fitted effect of over 60% in size. Conditions: Five cell lines viability, CellTiter-Glo ATP luminescence, 48-72 h; max response: stronger effect = lower value. The essentials:
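Cytotoxicity was measured as CellTiter-Glo ATP luminescence, read after 10 min at room temperature. Compound treatment of the cells lasted 48 or 72 hr at 37 degrees Celsius in a qHTS format.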
For orientation: In ATP-based viability assays light output follows the ATP content of the culture.
On to `C#CC[C@H](c1nc2cc(Cl)ccc2c(=O)n1Nc1ccccc1)N(CCCN)C(=O)c1cccc(Cl)c1F`, for which the Potency was 10.3 µM (active). For `c1cn2cc(-c3ccc4cn[nH]c4c3)nc(Nc3ccc(N4CCOCC4)cc3)c2n1`, the max response was -11.5%. Still for that read-out and setting: then `CC1CCC2(C(=O)O)CCC3(C)C(=CCC4C5(C)CCC(OC(=O)/C=C/c6ccccc6)C(C)(C)C5CCC43C)C2C1C` (centres undefined), with -3.46%; and `NC(=O)c1cccc2cn(-c3ccc(C4CCCNC4)cc3)nc12` (centres undefined), with -14%. Turning to `Nc1nc2c(c(=O)[nH]1)C[C@@H](CCc1ccc(C(=O)N[C@@H](CCC(=O)O)C(=O)O)cc1)CN2`, the Potency was 0.103 µM (active). Consider `CC/C=C\C/C=C\C/C=C\CCCCCCCC(=O)OCC(O)COC1OC(CO)C(O)C(O)C1O` (centres undefined), for which the max response is -3.16%. Take `Cn1c(=O)n(-c2ccc(C(C)(C)C#N)cc2)c2c3cc(C#Cc4cccnc4)ccc3ncc21`: the Potency is 0.2 µM (active). With `Cn1cc(S(=O)(=O)c2ccc(Cl)cc2)c2cccc(N3CCNCC3)c21`, the Potency was 18.4 µM (active).

Consider `CC[C@H](CO)Nc1nc(NCc2ccc(-c3ccccn3)cc2)c2ncn(C(C)C)c2n1`, for which the Potency is 0.517 µM (active). On to `CC1OC2OC(=O)C3(C)CC4=C(CO)C5=C(CC(=O)C4(C)C(C1=O)C23)C(C)(C)OC(=O)C5` (centres undefined), for which the max response was -2.31%. Same read-out and setting: next, `CCN1CCN(Cc2ccc(Nc3ncc(F)c(-c4cc(F)c5nc(C)n(C(C)C)c5c4)n3)nc2)CC1`: 1.34%; `CC1=C(C(=O)O[C@@H]2O[C@H](COC3OCC(O)C(O)C3O)[C@@H](O)[C@H](O)[C@H]2O)C(C)(C)CCC1` (some centres undefined): -7.14%. On to `C[C@@H](Oc1cc(-n2cnc3ccc(OC4CCN(C)CC4)cc32)sc1C(N)=O)c1ccccc1C(F)(F)F`, for which the Potency is 5.8 µM (active). As for `CC1(C)CC2C=C(C(=O)O)C3COC(=O)C(O)(CO)C23C1` (centres undefined), the max response is -0.118%. On the same count and under the same terms, next, `COC1CC(O[C@H]2CC[C@@]3(C)C(=CC[C@]4(O)C3[C@H](OC(C)=O)[C@@H](OC(=O)c3ccccc3)[C@]3(C)[C@@H](C(C)=O)CC[C@@]34O)C2)OC(C)C1OC1CC(OC)C(OC2CC(OC)C(OC3OC(C)C(OC4OC(CO)C(O)C(O)C4O)C(OC)C3O)C(C)O2)C(C)O1` (some centres undefined): -0.853%. In the case of `C[C@@H]1C[C@H]2O[C@@H]2/C=C\C=C\C(=O)Cc2c(Cl)c(O)cc(O)c2C(=O)O1`, the Potency was 1.74 µM (active). The same measure, in the same setting: next, `CC(=O)OC1C(=O)C2(C)C(O)CC3OCC3(OC(C)=O)C2C(OC(=O)c2ccccc2)C2(O)CC(OC(=O)C(O)C(NC(=O)c3ccccc3)c3ccccc3)C(C)=C1C2(C)C` (centres undefined): 0.092 µM (active).

`C=CC1C(OC2OC(CO)C(O)C(O)C2O)OC=C(C(=O)OC)C1CC1CC(=O)CC(CCc2ccc(O)cc2)O1` (centres undefined): the max response is -7.36%. Regarding `COC(=O)CCc1cc2ccoc2c(OC)c1O[C@@H]1O[C@H](CO)[C@@H](O)[C@H](O)[C@H]1O`, the max response is 0.737%. Regarding `C=C1C(=O)O[C@@H]2C/C(C)=C\C(=O)/C=C(\C)[C@@H](OC(=O)/C(C)=C\C)[C@H](O)[C@@H]12`, the Potency was 10.1 µM (active). `C[C@@H]1C(=O)O[C@H]2[C@@H](O)C34[C@H]5C[C@@H](C(C)(C)C)C36[C@@H](OC(=O)[C@@H]6O)O[C@@]4(C(=O)O5)[C@@]12O` (some centres undefined): the max response was -0.498%.

As to `COc1cc(C(=O)NC2CCN(C)CC2)c(F)cc1Nc1ncc2c(n1)N(C1CCCC1)CC(F)(F)C(=O)N2C`, the Potency is 0.82 µM (active). The same measure, in the same setting: next, `CN(C)c1nc(NC2CCC(NCCc3ccc(Br)cc3OC(F)(F)F)CC2)nc2ccccc12` (centres undefined): 4.11 µM (active); `O=C(O)/C=C/c1ccc(-c2ccc(O)c(C34CC5CC(CC(C5)C3)C4)c2)cc1`: 0.92 µM (active). The same measure, in the same setting: next, `NCc1ccc(Nc2ncc(F)c(Nc3ccccc3)n2)cc1`: 14.6 µM (active); `Cc1cc(O)c(-c2ccc([C@@H](C)CN(C)C)cc2)c2c1[nH]c(=O)c1sccc12`: 0.231 µM (active). Regarding `O=C(c1ccc(/C=C/c2n[nH]c3ccccc23)cc1)N1CCNCC1`, the Potency is 4.61 µM (active). Still for that read-out and setting: then `CCCCc1nc2cc(/C=C/C(=O)NO)ccc2n1CCN(CC)CC`, with 5.17 µM (active).

For `CN1CCN(Cc2ccc(-c3cnc4[nH]cc(-c5ccc6[nH]ccc6c5)c4c3)cc2)CC1`, the Potency was 14.6 µM (active).
